Many of the other results were omitted from the sample, so hits are more common in it than they were.
DENV2 CPE: inhibitors of DENV2 cytopathic effect, primary screen, cell-based, plate reader, single concentration. CPE inhibition, % at 9.99 µM. DENV2-infected cells, cytopathic effect rescue. AID 651640, 2012. 350,000 compounds, 1.7% hits; in the data active means CPE inhibition above about 20%, passing the limit was not always enough; inconclusive means no clear call, values can overlap the other calls; tested in BHK-21 cells;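 further: 0% = median of neutral control wells and 100% = median of positive control wells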
N-glyco inh: increase of ERlucT glycosylation luciferase signal, primary screen, N-linked glycosylation inhibitor project, D54 ERlucT cells, luminescence, set 2; D54 ERlucT glycosylation luciferase reporter, 24 h; percent of 100 nM tunicamycin response; 360,000 compounds, 0.23% hits; reporter increase, % at 12.5 µM;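 active means mean luciferase reporter signal, scaled so untreated is 0 and the glycosylation-blocking control 100, at or above a set limit in every replicate; inconclusive means mean reaches the limit but not every replicate does; inactive means mean below the limit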;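 further: luciferase carries N-glycosylation sites so blocking glycosylation raises the light; 0% = median of neutral control wells and 100% = median of 100 nM tunicamycin wells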
Rtt109 Vps75: inhibitors of C. albicans Rtt109/Vps75 HAT, primary screen, biochemical, ThioGlo CoA-SH fluorescence, plate reader; Histone acetyltransferase RTT109 (Candida albicans (strain SC5314 / ATCC MYA-2876)), …; 330,000 compounds, 0.16% hits; inhibition, % at 34.9 µM; purified Rtt109/Vps75, 4 h; AID 540336, 2011;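 active means inhibition of at least 50% in every replicate; inconclusive means best replicate reaches 50% inhibition but some replicates fall short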
Target sequence (Q5AAJ8 whole entry, looked up): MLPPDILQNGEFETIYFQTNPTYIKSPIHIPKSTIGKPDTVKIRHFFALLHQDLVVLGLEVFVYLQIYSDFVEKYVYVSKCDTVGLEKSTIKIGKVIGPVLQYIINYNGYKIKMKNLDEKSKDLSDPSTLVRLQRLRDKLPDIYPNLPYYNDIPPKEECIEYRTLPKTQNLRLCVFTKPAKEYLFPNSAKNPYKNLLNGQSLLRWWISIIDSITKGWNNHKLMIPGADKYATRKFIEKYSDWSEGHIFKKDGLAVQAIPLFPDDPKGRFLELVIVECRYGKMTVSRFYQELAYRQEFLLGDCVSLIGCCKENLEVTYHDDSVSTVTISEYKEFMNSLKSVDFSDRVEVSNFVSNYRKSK
PglD inh: C. jejuni PglD acetyltransferase inhibitors, primary screen, biochemical, DTNB colorimetric, single point; UDP-N-acetylbacillosamine N-acetyltransferase PglD (Campylobacter jejuni); purified PglD enzyme, DTNB colorimetric CoA detection; inhibition, % at 12.5 µM; 360,000 compounds, 0.098% hits; in the data active means inhibition above about 16%, passing the limit was not always enough; inconclusive means no clear call, values can overlap the other calls
* marks the source's active call; other numbers are inactive results; i = inactive; ? = inconclusive; / = not tested or not shown.

SMILES	DENV2 CPE	N-glyco inh	Rtt109 Vps75	PglD inh
O=C(Nc1ccc(F)cc1)N1C[C@H]2[C@@H](c3ccccc31)[C@@H](CO)N2Cc1ccccc1	12.3	/	/	-1.4
CCCC#Cc1ccc([C@@H]2[C@@H](CO)N(C(=O)C3CC3)[C@H]2C#N)cc1	62.6*	/	/	1.3
COCCCNCCCCOc1c(Cl)cc(C)cc1Br	/	4.4	3.0	3.5
CN(C)CCCNC(=O)C[C@H]1CC[C@@H](NS(=O)(=O)c2ccc(F)cc2)[C@H](CO)O1	-1.0	/	/	5.5
O=C(C[C@H]1CC[C@H]2[C@@H](COC[C@H](O)CN2CC2CCOCC2)O1)N1CCOCC1	-3.1	/	/	-0.7
CO[C@H]1CN(C)C(=O)c2ccc(NC(=O)Nc3ccccc3)cc2OC[C@H](C)N(C(C)=O)C[C@H]1C	-7.2	/	/	-6.5
O=C(CC(F)(F)F)N1C[C@H]2[C@@H](c3ccccc31)[C@@H](CO)N2C(=O)C1CCCC1	-0.2	/	/	4.7
CN1CCN(C(c2ccc(F)cc2)c2ccc3cccnc3c2O)CC1 (centres undefined)	/	-0.3	-8.6	-3.0
C[C@H](CO)N1C[C@H](C)[C@@H](CN(C)C(=O)Nc2cccc3ccccc23)OCCCC[C@H](C)Oc2ccc(NS(=O)(=O)c3ccc(F)cc3)cc2C1=O	38.9*	/	/	-1.7
COc1ccc(NC2=C(C)C(=O)CC2)cc1	/	31.7*	-5.1	2.1
CN(C)C(=O)c1cccc(-c2ccc3c(c2)[C@@H]2[C@@H](CCN2C(=O)Cc2ccncc2)[C@@H](CO)N3)c1	104.0*	/	/	-0.4
C[C@@H]1CN([C@@H](C)CO)C(=O)c2cccc(NC(=O)NC3CCCCC3)c2O[C@H]1CN(C)CC1CC1	8.6	/	/	3.3
CC(C)Oc1ccc(F)cc1-c1cc(C(=O)Nc2ccccc2)[nH]n1	1.2	-0.9	/	10.1
OC[C@@H]1[C@H](c2ccc(-c3ccc(F)cc3)cc2)[C@@H]2CN(Cc3ccccn3)CCCCN12	-8.4	/	/	-0.2
C[C@@H]1CN([C@@H](C)CO)C(=O)Cc2cc(NC(=O)CCN3CCOCC3)ccc2O[C@H]1CN(C)Cc1ccc(-c2ccccc2)cc1	32.2*	/	/	/
N#C[C@H]1N[C@H](CO)[C@H]1c1ccc(C#Cc2ccc(F)cc2)cc1	55.4*	/	/	-0.2
CC(C)NC(=O)N(C)C[C@@H]1Oc2cc(-c3ccncc3)ccc2S(=O)(=O)N([C@H](C)CO)C[C@@H]1C	-2.6	/	/	0.6
Cc1nn(C2CCS(=O)(=O)C2)c2nc(C3CC3)cc(C(=O)Nc3ccc(C(N)=O)cc3)c12 (centres undefined)	?	-0.7	50.1*	/
CC(OC(=O)c1ccc(O)cc1)C(=O)Nc1nc(-c2ccccc2)cs1 (centres undefined)	37.9*	-1.4	23.8	5.5
CC(C)NC(=O)N1CCCCN2[C@@H](CO)[C@H](c3ccc(Br)cc3)[C@@H]2C1	-6.8	/	/	-0.1
CNS(=O)(=O)c1ccc2c3c(cccc13)C(=O)N2	-3.2	1.0	3.2	2.8
CCC(=O)N1CC2(C1)[C@@H](c1ccccc1)[C@@H](CO)N2Cc1ccccc1F	23.7*	/	/	/
COc1ccccc1C#Cc1ccc2c(c1)[C@H]1[C@H](CCN1C(=O)c1ccc(F)cc1)[C@@H](CO)N2	54.0*	/	/	/
Cc1ccc(S(=O)(=O)N(C)C[C@H]2Oc3ccc(NC(=O)Nc4ccc(C(F)(F)F)cc4)cc3C(=O)N([C@H](C)CO)C[C@@H]2C)cc1	36.8*	/	/	0.4
O=C(NCc1nc2ccccc2[nH]1)C1=C[C@@H](c2ccc(C(F)(F)F)cc2)C[C@@H](OCCCCO)O1	-10.4	1.1	-0.9	4.8
SMILES	DENV2 CPE	N-glyco inh	Rtt109 Vps75	PglD inh
O=C(c1cccnc1)N1CC[C@H]2[C@H](CO)Nc3ccc(-c4ccccc4)cc3[C@H]21	12.1	/	/	0.1
O=C(c1ccc2c(c1)OCO2)N1CC2(C1)[C@H](c1ccccc1)[C@@H](CO)N2C(=O)C1CCC1	43.5*	/	/	/
C[C@@H]1CN([C@@H](C)CO)C(=O)Cc2cc(NC(=O)c3ccncc3)ccc2O[C@H]1CN(C)Cc1ccc(C(=O)Nc2ccccc2N)cc1	72.0*	/	/	0.6
N#C[C@@H]1[C@H](c2ccc(C3=CCCC3)cc2)[C@@H](CO)N1c1nc(-c2ccccc2)cs1	17.4	/	/	/
C[C@H](CO)N1C[C@H](C)[C@@H](CN(C)CC2CC2)Oc2ccc(NS(=O)(=O)c3cn(C)cn3)cc2C1=O	32.7*	/	/	-1.1
CC(C)(C)c1ccc(Nc2n[nH]c3ccccc23)cc1	65.8*	-16.8	/	3.8
CNC[C@@H]1Oc2c(NC(=O)c3ccc(-c4nccs4)cc3)cccc2C(=O)N([C@H](C)CO)C[C@@H]1C	-4.4	/	/	4.9
O=C(/C=C/Sc1ccccc1)c1ccccc1	4.7	33.3*	43.1	-2.9
N#C[C@@H]1N[C@H](CO)[C@H]1c1ccccc1	38.5*	/	/	-4.6
COc1ccc2c3c(n(C)c2c1)[C@H](CO)N(Cc1ccncc1)CC31CCN(C(=O)C2CCC2)CC1	-3.7	/	/	/
Cc1cc(C)c2c(N)c3cccc(C)c3nc2n1	-12.8	103.5*	i	/
C[C@@H]1CN([C@H](C)CO)C(=O)CCCn2nncc2CO[C@@H]1CN(C)Cc1ccccc1	-1.6	/	/	0.8
C[C@H](CO)N1C[C@H](C)[C@@H](CN(C)Cc2ccc(Cl)c(Cl)c2)OCCCC[C@H](C)Oc2ccc(NC(=O)Nc3cccc4ccccc34)cc2C1=O	33.1*	/	/	0.5
COc1ccc2c3c([nH]c2c1)[C@@H](CO)N(S(C)(=O)=O)CC31CCN(Cc2nccs2)CC1	-2.9	/	/	/
O=C(C1CCCC1)N1C[C@H]2[C@@H](c3ccccc31)[C@@H](CO)N2C(=O)c1ccccc1	50.8*	/	/	-2.8
C/C(=N\NC(N)=O)c1cccc(Cl)c1	37.6*	1.4	4.5	/
FC(F)(F)c1nnc2c(Sc3ccccc3)nc3ccccc3n12	/	8.9	-6.0	/
C[C@@H]1CN([C@H](C)CO)C(=O)c2cc(NC(=O)C3CCCCC3)ccc2O[C@@H]1CN(C)S(C)(=O)=O	24.2*	/	/	-1.0
CCCOC(=O)N[C@@H]1C(=O)N2C(C(=O)OCCC)=C(C)CS[C@H]12	-3.2	1.6	7.8	-4.7

Screening data from PubChem.
